Screens (PubChem BioAssay)
HGIII-sPLA2 inh: Blocks human group III sPLA2 activity; Q9NZ20; QFRET BODIPY PC-A2 liposome hydrolysis, fluorescence; inhibition, % at 12.2 µM; 370,000 compounds, 0.56% hits;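 active = inhibition above mean plus 3 SD of compounds lying within the high and low control bounds, cut at about 19% in these data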
MOR-DOR ag: agonists of human mu-delta opioid receptor heterodimerization | activation, % at 9.3 µM | 340,000 compounds, 0.3% hits | cells, OPRM1-OPRD1 heterodimerization, luminescence; in the data active = activation above about 18%
MOR-DOR inv ag: mu-delta opioid heterodimer inverse agonism; inhibition, % at 9.3 µM; 340,000 compounds, 0.21% hits; P35372+P41143; cell-based MOR-DOR heterodimer luminescence; in the data active = inhibition above about 22%, passing the limit was not always enough
HTR5A ag ctr: activates human HTR5A in OPRM1-OPRD1 agonist counter-screen. HTR5A agonist assay, luminescence, cell-based. 340,000 compounds, 0.61% hits. P47898. activation, % at 9.3 µM; in the data active = activation mostly above about 9.5%, no sharp cut-off; inactive = mostly below about 7.6%
m5-HT2A agonist: activates the mouse 5-HT2A serotonin receptor; CHO-K1 mHTR2A beta-arrestin complementation, luminescence; percent of 30 µM serotonin response; 360,000 compounds, 0.66% hits; AID 624169; activation, % at 7.6 µM; P35363;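 active = activation above a run cutoff, the mean activation of all tested compounds plus 3 SD, cut at about 14% in these data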
HTR5A inv ctr: counter-screen for OPRM1-OPRD1 inverse agonists: human HTR5A inverse agonism; inhibition, % at 9.3 µM; 340,000 compounds, 0.083% hits; HTR5A cell line, luminescence; in the data active = inhibition mostly above about 23%, no sharp cut-off; inactive = mostly below about 18%
MOR ag counter: OPRM1 agonism in mouse HTR2A counterscreen; shares compounds with m5-HT2A agonist; 2,300 compounds, 5.3% hits; AID 624380; activation, % at 9.3 µM; U2OS OPRM1 beta-arrestin PathHunter, luminescence; DMSO 0%, DAMGO 9.3 µM 100%;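 active = mean activation above the mean of DMSO-only wells plus 3 SD, cut at about 0.5% in these data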
m5-HT2A ag conf: confirmation of mouse HTR2A serotonin receptor agonists; shares compounds with m5-HT2A agonist; AID 624381; CHO-K1 PathHunter beta-arrestin recruitment, luminescence; DMSO 0%, 30 µM serotonin 100%; activation, % at 7.6 µM; 2,300 compounds, 19% hits;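 active = mean activation across triplicates above the hit threshold derived in the original primary screen, cut at about 15% in these data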
A number is an active result; n = inactive; x = no result shown. Rows were chosen to be rich in hits. Some 2.2% of all compounds tested hit in one or more screens of this group.

SMILES	HGIII-sPLA2 inh	MOR-DOR ag	MOR-DOR inv ag	HTR5A ag ctr	m5-HT2A agonist	HTR5A inv ctr	MOR ag counter	m5-HT2A ag conf
NC(COCc1ccccc1)c1csc(Nc2nncc3ccccc23)n1 (stereo not given)	n	x	x	x	n	x	x	x
O=C(c1ccccc1F)N(Cc1ccccc1)C1CCS(=O)(=O)C1 (stereo not given)	n	n	n	n	n	n	x	x
Cc1oc(-c2cccc(Cl)c2)nc1CS(=O)(=O)CC(=O)NCCCN1CCOCC1	n	n	n	n	25	n	n	n
O=C(NCc1ccccc1)[C@H]1CCCN1C(=O)[C@H]1CCCN1C(=O)c1ccc(F)cc1F	n	x	x	x	x	x	x	x
c1cncc(CNc2nc(N3CCOCC3)nc(N3CCOCC3)n2)c1	n	n	n	n	16	n	n	n
COc1c(C(C)(C)C)cc(S(=O)(=O)N2c3ccccc3C[C@H]2C)cc1C(C)(C)C	n	x	x	x	x	x	x	x
CC(=O)Nc1cc(NC(C)=O)cc(C(=O)OCC(=O)c2ccc3c(c2)NC(=O)CO3)c1	n	n	n	n	20	n	n	n
COc1cccc(C(=O)NCC(=O)OCC(=O)Nc2cc(OC)c([N+](=O)[O-])cc2C)c1	n	n	n	n	17	n	n	n
O=C(OCC#CCSc1nnc(-c2c[nH]c3ccccc23)o1)c1ccc(F)cc1	n	x	x	x	x	x	x	x
Cc1ccc(S(=O)(=O)CC(=O)Nc2nc(C(C)(C)C)cs2)cc1	n	n	n	n	19	n	n	n
CCCn1c(N)c(Sc2ccc(Cl)cc2)c(=O)n(CCC)c1=O	n	n	n	n	22.5	n	n	n
COC(=O)CSc1nnc(-c2ccc(NS(=O)(=O)c3c(C(C)C)cc(C(C)C)cc3C(C)C)cc2)o1	n	x	x	x	x	x	x	x
C#CCCN([C@H](C(=O)OC)C(C)C)S(=O)(=O)c1ccccc1Br	n	x	x	x	x	x	x	x
O=C(COc1ccccc1Cl)N(Cc1cccs1)C1CCS(=O)(=O)C1 (stereo not given)	n	n	n	n	20	n	n	n
CC(C)(C)c1ccc(NC(=O)COC(=O)C2=COCCO2)cc1	n	n	n	n	n	n	x	x
O=C(CSc1nnc(Cc2cc(=O)[nH]c(=O)[nH]2)n1-c1ccccc1)N1CCCc2ccccc21	n	n	n	n	16	n	n	n
CN(C)S(=O)(=O)c1ccc(NC(=O)Cn2nc(-c3ccc4c(c3)OCCO4)ccc2=O)cc1	n	n	n	n	15	n	n	n
Nc1ccc(C(=O)OCc2nc3ccccc3s2)cc1	n	n	n	n	n	n	x	x
CN(C)C(=O)c1ccc(NC(=O)COC(=O)C2=COCCO2)cc1	n	n	n	n	18	n	n	n
CCCC(=O)Nc1c(-c2ccccc2)c(=O)c(C)nn1-c1ccc(Cl)cc1	n	n	n	n	15	n	n	n
C=C(C)c1cccc(C(C)(C)NC(=O)Nc2ccc(OC)cc2)c1	n	n	n	n	17	n	n	n
c1ccc(Cc2noc(CN3CCCC(CN4CCOCC4)C3)n2)cc1 (stereo not given)	n	n	n	n	15	n	n	n
O=S(=O)(NCCSc1ccccc1)c1cccs1	n	n	n	n	15	n	n	n
O=C(CSc1nc(-c2cccs2)nc2ccccc12)NC1CCS(=O)(=O)C1 (stereo not given)	n	n	n	n	19	n	0.5	n
COc1ccc(S(=O)(=O)NC(C)C(=O)NCc2cccnc2)cc1C (stereo not given)	n	n	n	n	15	n	n	n
COc1ccc(COC(=O)C2=C(C)NC(=O)NC2c2cccc(Br)c2)cc1 (stereo not given)	n	n	n	n	16	n	n	16
COc1cccc(-c2nc(-c3cccc(C)c3)nc3cc(Cl)ccc23)c1	n	x	x	x	17.4	x	n	n
O=C(CN1C(=O)/C(=C/c2ccc(Cl)cc2)SC1=S)NC1C=CS(=O)(=O)C1 (stereo not given)	n	n	n	n	15	n	n	n
CCCCOc1ccc(C(=O)NC2CCCCN(C(C)C)C2=O)cc1 (stereo not given)	n	x	x	x	x	x	x	x
COc1ccc(-n2c(SCC(=O)Nc3ccc(Oc4ccccc4)cc3)nnc2-c2ccc(C)cc2)cc1	n	x	x	x	x	x	x	x
